According to ChEMBL document CHEMBL4513146, “CO-ADD screening of Karazin Kharkiv National University (Ukraine) compounds”:
Results with a measured potency or affinity are listed apart.

Tests used:
Staphylococcus aureus = settings: Concentration 32 ug.mL-1;; ASSAY_TEST Inhibition of Bacterial Growth; detection method Absorption (OD600); MEDIA CAMHB; plate type 384well; NBS; CORNING #3640; time 18 hr
Escherichia coli = settings: Concentration 32 ug.mL-1;; ASSAY_TEST Inhibition of Bacterial Growth; detection method Absorption (OD600); MEDIA CAMHB; plate type 384well; NBS; CORNING #3640; time 18 hr

SMILES: CSc1ccc(-c2noc(Cn3nc4ccc(-c5ccccc5)nn4c3=O)n2)cc1
- Inhibition (Staphylococcus aureus): 3.45%
- Inhibition (Escherichia coli): 0.55%

SMILES: COc1cccc(-n2ccn3c(SCC(=O)N4CCN(c5ccccc5F)CC4)nnc3c2=O)c1
- Inhibition (Staphylococcus aureus): 12.37%
- Inhibition (Escherichia coli): -5.42%

SMILES: O=c1n(Cc2cc(F)cc(F)c2)nc2ccc(-c3ccccc3)nn12
- Inhibition (Staphylococcus aureus): 8.62%
- Inhibition (Escherichia coli): -1.58%

SMILES: COc1cccc(CN(c2cc(C)cc(C)c2)S(=O)(=O)c2cccn3c(C)nnc23)c1
- Inhibition (Staphylococcus aureus): -0.14%
- Inhibition (Escherichia coli): -8.8%

SMILES: COc1cccc(Cn2nc3n(CCC(=O)NC4CCCCC4)c(=O)c4ccccc4n3c2=O)c1
- Inhibition (Staphylococcus aureus): 6.84%
- Inhibition (Escherichia coli): -3.05%

SMILES: COc1ccc(CCNC(=O)Cn2nc3c(N4CCOCC4)nccn3c2=O)cc1OC
- Inhibition (Staphylococcus aureus): 21.7%
- Inhibition (Escherichia coli): 0.1%

SMILES: Cc1cccc(C)c1NC(=O)Cn1nc2c(Sc3cccc(F)c3)nccn2c1=O
- Inhibition (Staphylococcus aureus): 9.75%
- Inhibition (Escherichia coli): -2.6%

SMILES: COc1cccc(Sc2nc3ccccc3n3c(=O)n(CC(=O)Nc4ccc(C)c(C)c4)nc23)c1
- Inhibition (Staphylococcus aureus): 2.16%
- Inhibition (Escherichia coli): 0.23%

SMILES: COc1cc(NC(=O)CSc2nnc3c(=O)n(-c4ccc(C)c(C)c4)ccn23)cc(OC)c1
- Inhibition (Staphylococcus aureus): 3.54%
- Inhibition (Escherichia coli): -13.82%

SMILES: O=C(Cn1nc2c3sc(N4CCCC4)nc3ncn2c1=O)Nc1ccccc1Br
- Inhibition (Staphylococcus aureus): 3.7%
- Inhibition (Escherichia coli): -11.75%

SMILES: COc1cccc(-n2ccn3c(SCc4ccccc4C)nnc3c2=O)c1
- Inhibition (Staphylococcus aureus): 11%
- Inhibition (Escherichia coli): -3.45%

SMILES: Cc1ccc(Oc2nc3ccccc3n3c(=O)n(CC(=O)Nc4cccc(C(F)(F)F)c4)nc23)cc1
- Inhibition (Staphylococcus aureus): 0.5%
- Inhibition (Escherichia coli): -3.3%

SMILES: COc1ccc(-c2cc3c4nn(CC(=O)Nc5cc(C)ccc5OC)c(=O)n4ccn3n2)cc1
- Inhibition (Staphylococcus aureus): 1.5%
- Inhibition (Escherichia coli): -0.57%

SMILES: COc1ccc(-c2cc3c4nn(CC(=O)Nc5cc(OC)ccc5OC)c(=O)n4ccn3n2)cc1
- Inhibition (Staphylococcus aureus): 5.8%
- Inhibition (Escherichia coli): 4.02%

SMILES: Cc1ccc(-c2ccc3nn(Cc4cccc(Cl)c4)c(=O)n3n2)cc1C
- Inhibition (Staphylococcus aureus): 8.16%
- Inhibition (Escherichia coli): -3.9%

SMILES: CCCCOc1ccc(-c2cc3c4nnc(SCC(=O)Nc5cc(F)ccc5C)n4ccn3n2)cc1
- Inhibition (Staphylococcus aureus): -12.48%
- Inhibition (Escherichia coli): -11.69%

SMILES: COc1ccc(NC(=O)CSc2nc3ccccc3n3cnnc23)cc1OC
- Inhibition (Staphylococcus aureus): 12.3%
- Inhibition (Escherichia coli): 2.46%

SMILES: CCc1nnc2ccc(S(=O)(=O)N(Cc3cccc(F)c3)c3ccc(OC)cc3)cn12
- Inhibition (Staphylococcus aureus): 7.39%
- Inhibition (Escherichia coli): -21.14%

SMILES: COc1ccc(N(Cc2ccc(F)cc2)S(=O)(=O)c2ccc3nncn3c2)cc1
- Inhibition (Staphylococcus aureus): -7.56%
- Inhibition (Escherichia coli): -2.8%

SMILES: COC(=O)c1cccc(NC(=O)Cn2nc3c(N4CCC(C)CC4)nccn3c2=O)c1
- Inhibition (Staphylococcus aureus): -12.03%
- Inhibition (Escherichia coli): -9.95%

SMILES: O=C(CSc1nnc2c(=O)n(Cc3ccc(F)cc3)ccn12)NCC1CCCO1 (stereo not drawn)
- Inhibition (Staphylococcus aureus): 8.21%
- Inhibition (Escherichia coli): -3.13%

SMILES: CCc1ccc(NC(=O)Cn2nc3ccc(SC4CCCCC4)nn3c2=O)cc1
- Inhibition (Staphylococcus aureus): 16.16%
- Inhibition (Escherichia coli): 2.08%

SMILES: CCOc1ccc(C(=O)Cn2nc3n(Cc4ccccc4OC)c(=O)c4sccc4n3c2=O)cc1
- Inhibition (Staphylococcus aureus): -7.18%
- Inhibition (Escherichia coli): -6.25%

SMILES: CCc1ccccc1Sc1nccn2c(=O)n(CC(=O)NCc3cccs3)nc12
- Inhibition (Staphylococcus aureus): 6.5%
- Inhibition (Escherichia coli): -12.39%

SMILES: Cc1ccc(-c2ccc3nn(Cc4cccc(Br)c4)c(=O)n3n2)cc1C
- Inhibition (Staphylococcus aureus): 9.24%
- Inhibition (Escherichia coli): -2.14%

SMILES: COc1ccc(-c2cc3c4nnc(SCC(=O)Nc5ccc(C)cc5Cl)n4ccn3n2)cc1
- Inhibition (Staphylococcus aureus): 2.3%
- Inhibition (Escherichia coli): -3.13%

SMILES: Cc1cc2nn(CC(=O)Nc3cc(F)cc(F)c3)c(=O)n2c(Nc2ccccc2C)n1
- Inhibition (Staphylococcus aureus): 5.53%
- Inhibition (Escherichia coli): -3.12%

SMILES: COc1ccc(-c2cc3c4nnc(SCC(=O)Nc5cc(Cl)ccc5C)n4ccn3n2)cc1
- Inhibition (Staphylococcus aureus): -1.91%
- Inhibition (Escherichia coli): -8.79%

SMILES: COc1cccc(-n2ccn3c(SCc4ccccc4Cl)nnc3c2=O)c1
- Inhibition (Staphylococcus aureus): 8.33%
- Inhibition (Escherichia coli): -9.75%

SMILES: COc1cc(OC)c(NC(=O)Cn2nc3ccc(SC4CCCCC4)nn3c2=O)cc1Cl
- Inhibition (Staphylococcus aureus): 7.67%
- Inhibition (Escherichia coli): 5.95%

SMILES: COc1cccc(-n2ccn3c(SCC(=O)Nc4cccc(F)c4)nnc3c2=O)c1
- Inhibition (Staphylococcus aureus): -6.79%
- Inhibition (Escherichia coli): -18.41%

SMILES: Cc1nnc2c(S(=O)(=O)N(Cc3cccc(F)c3)c3ccc(C(C)C)cc3)cccn12
- Inhibition (Staphylococcus aureus): 15.47%
- Inhibition (Escherichia coli): -0.86%

SMILES: O=S(=O)(c1cccn2cnnc12)N(Cc1ccc(F)cc1)c1ccc(F)cc1
- Inhibition (Staphylococcus aureus): 8.29%
- Inhibition (Escherichia coli): -3.31%

SMILES: CCCCOc1ccc(-c2cc3c4nnc(SCC(=O)Nc5ccc(F)cc5)n4ccn3n2)cc1
- Inhibition (Staphylococcus aureus): 2.53%
- Inhibition (Escherichia coli): -6.79%

SMILES: Cc1cc(C)cc(Nc2nc(C)cc3nn(CC(=O)Nc4ccc(C)c(F)c4)c(=O)n23)c1
- Inhibition (Staphylococcus aureus): 9.64%
- Inhibition (Escherichia coli): -0.61%

SMILES: CCCc1nnc2c(=O)n(CC(=O)N3CCCc4ccccc43)c3ccccc3n12
- Inhibition (Staphylococcus aureus): 2.88%
- Inhibition (Escherichia coli): -3.24%

SMILES: O=C(CSc1nnc2c(=O)n(-c3cccc(F)c3)ccn12)Nc1ccc(Br)cc1
- Inhibition (Staphylococcus aureus): 17.12%
- Inhibition (Escherichia coli): -2.48%

SMILES: Cc1cc(C)cc(Nc2nc(C)cc3nn(CC(=O)Nc4ccccc4)c(=O)n23)c1
- Inhibition (Staphylococcus aureus): 4.32%
- Inhibition (Escherichia coli): -6.45%

SMILES: COc1cccc(NC(=O)Cn2nc3ccc(SCc4ccc(Cl)cc4)nn3c2=O)c1
- Inhibition (Staphylococcus aureus): -4.03%
- Inhibition (Escherichia coli): 0.27%

SMILES: Cc1ccc(-n2ccn3c(=O)n(Cc4ccccc4Cl)nc3c2=O)cc1C
- Inhibition (Staphylococcus aureus): 0.51%
- Inhibition (Escherichia coli): -7.32%

SMILES: CCOc1ccc(-n2ccn3c(SCC(=O)c4ccc(F)cc4)nnc3c2=O)cc1
- Inhibition (Staphylococcus aureus): 21.72%
- Inhibition (Escherichia coli): 2.02%

SMILES: COc1cccc(-n2ccn3c(SCC(=O)Nc4ccc(F)cc4F)nnc3c2=O)c1
- Inhibition (Staphylococcus aureus): 12.12%
- Inhibition (Escherichia coli): -6.2%

SMILES: COc1ccc(NC(=O)Cn2nc3c4cc(-c5ccc(F)cc5)nn4ccn3c2=O)c(OC)c1
- Inhibition (Staphylococcus aureus): 8.82%
- Inhibition (Escherichia coli): -0.75%

SMILES: CC(C)Cn1c(=O)c2ccc(C(=O)NC3CCCCC3)cc2n2c(=O)n(CC#N)nc12
- Inhibition (Staphylococcus aureus): 8.84%
- Inhibition (Escherichia coli): -0.16%

SMILES: COc1cccc(Oc2nccn3c(=O)n(CC(=O)NCc4ccc(SC)cc4)nc23)c1
- Inhibition (Staphylococcus aureus): 10.98%
- Inhibition (Escherichia coli): 2.64%

SMILES: O=C(CSc1nnc2c(=O)n(Cc3ccc(F)cc3)ccn12)NC1CCCC1
- Inhibition (Staphylococcus aureus): 13.37%
- Inhibition (Escherichia coli): -4.53%

SMILES: COc1cccc(CNC(=O)CSc2nnc3c(=O)n(-c4ccccc4)ccn23)c1OC
- Inhibition (Staphylococcus aureus): 2.64%
- Inhibition (Escherichia coli): -7.08%

SMILES: CSc1cccc(NC(=O)Cn2nc3c(Sc4ccccc4)nccn3c2=O)c1
- Inhibition (Staphylococcus aureus): -5%
- Inhibition (Escherichia coli): -10.44%

SMILES: Cc1ccc(-c2cc3c4nn(CC(=O)Nc5ccc(Cl)cc5)c(=O)n4ccn3n2)cc1C
- Inhibition (Staphylococcus aureus): -15.51%
- Inhibition (Escherichia coli): -16.09%
